In all, about 100,000 compounds went through this assay and about 4,200 (4.2%) were called active.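 How the source made its calls: active means single-dose well whose peak fluorescence ratio is a statistical outlier from its plate by either plate-standardised score or position-corrected B-score; inactive means the rest.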 The sample as a whole holds a higher share of actives than the screen did.

Sequence of Voltage-dependent T-type calcium channel subunit alpha-1H (Homo sapiens) (O95180 whole entry, looked up): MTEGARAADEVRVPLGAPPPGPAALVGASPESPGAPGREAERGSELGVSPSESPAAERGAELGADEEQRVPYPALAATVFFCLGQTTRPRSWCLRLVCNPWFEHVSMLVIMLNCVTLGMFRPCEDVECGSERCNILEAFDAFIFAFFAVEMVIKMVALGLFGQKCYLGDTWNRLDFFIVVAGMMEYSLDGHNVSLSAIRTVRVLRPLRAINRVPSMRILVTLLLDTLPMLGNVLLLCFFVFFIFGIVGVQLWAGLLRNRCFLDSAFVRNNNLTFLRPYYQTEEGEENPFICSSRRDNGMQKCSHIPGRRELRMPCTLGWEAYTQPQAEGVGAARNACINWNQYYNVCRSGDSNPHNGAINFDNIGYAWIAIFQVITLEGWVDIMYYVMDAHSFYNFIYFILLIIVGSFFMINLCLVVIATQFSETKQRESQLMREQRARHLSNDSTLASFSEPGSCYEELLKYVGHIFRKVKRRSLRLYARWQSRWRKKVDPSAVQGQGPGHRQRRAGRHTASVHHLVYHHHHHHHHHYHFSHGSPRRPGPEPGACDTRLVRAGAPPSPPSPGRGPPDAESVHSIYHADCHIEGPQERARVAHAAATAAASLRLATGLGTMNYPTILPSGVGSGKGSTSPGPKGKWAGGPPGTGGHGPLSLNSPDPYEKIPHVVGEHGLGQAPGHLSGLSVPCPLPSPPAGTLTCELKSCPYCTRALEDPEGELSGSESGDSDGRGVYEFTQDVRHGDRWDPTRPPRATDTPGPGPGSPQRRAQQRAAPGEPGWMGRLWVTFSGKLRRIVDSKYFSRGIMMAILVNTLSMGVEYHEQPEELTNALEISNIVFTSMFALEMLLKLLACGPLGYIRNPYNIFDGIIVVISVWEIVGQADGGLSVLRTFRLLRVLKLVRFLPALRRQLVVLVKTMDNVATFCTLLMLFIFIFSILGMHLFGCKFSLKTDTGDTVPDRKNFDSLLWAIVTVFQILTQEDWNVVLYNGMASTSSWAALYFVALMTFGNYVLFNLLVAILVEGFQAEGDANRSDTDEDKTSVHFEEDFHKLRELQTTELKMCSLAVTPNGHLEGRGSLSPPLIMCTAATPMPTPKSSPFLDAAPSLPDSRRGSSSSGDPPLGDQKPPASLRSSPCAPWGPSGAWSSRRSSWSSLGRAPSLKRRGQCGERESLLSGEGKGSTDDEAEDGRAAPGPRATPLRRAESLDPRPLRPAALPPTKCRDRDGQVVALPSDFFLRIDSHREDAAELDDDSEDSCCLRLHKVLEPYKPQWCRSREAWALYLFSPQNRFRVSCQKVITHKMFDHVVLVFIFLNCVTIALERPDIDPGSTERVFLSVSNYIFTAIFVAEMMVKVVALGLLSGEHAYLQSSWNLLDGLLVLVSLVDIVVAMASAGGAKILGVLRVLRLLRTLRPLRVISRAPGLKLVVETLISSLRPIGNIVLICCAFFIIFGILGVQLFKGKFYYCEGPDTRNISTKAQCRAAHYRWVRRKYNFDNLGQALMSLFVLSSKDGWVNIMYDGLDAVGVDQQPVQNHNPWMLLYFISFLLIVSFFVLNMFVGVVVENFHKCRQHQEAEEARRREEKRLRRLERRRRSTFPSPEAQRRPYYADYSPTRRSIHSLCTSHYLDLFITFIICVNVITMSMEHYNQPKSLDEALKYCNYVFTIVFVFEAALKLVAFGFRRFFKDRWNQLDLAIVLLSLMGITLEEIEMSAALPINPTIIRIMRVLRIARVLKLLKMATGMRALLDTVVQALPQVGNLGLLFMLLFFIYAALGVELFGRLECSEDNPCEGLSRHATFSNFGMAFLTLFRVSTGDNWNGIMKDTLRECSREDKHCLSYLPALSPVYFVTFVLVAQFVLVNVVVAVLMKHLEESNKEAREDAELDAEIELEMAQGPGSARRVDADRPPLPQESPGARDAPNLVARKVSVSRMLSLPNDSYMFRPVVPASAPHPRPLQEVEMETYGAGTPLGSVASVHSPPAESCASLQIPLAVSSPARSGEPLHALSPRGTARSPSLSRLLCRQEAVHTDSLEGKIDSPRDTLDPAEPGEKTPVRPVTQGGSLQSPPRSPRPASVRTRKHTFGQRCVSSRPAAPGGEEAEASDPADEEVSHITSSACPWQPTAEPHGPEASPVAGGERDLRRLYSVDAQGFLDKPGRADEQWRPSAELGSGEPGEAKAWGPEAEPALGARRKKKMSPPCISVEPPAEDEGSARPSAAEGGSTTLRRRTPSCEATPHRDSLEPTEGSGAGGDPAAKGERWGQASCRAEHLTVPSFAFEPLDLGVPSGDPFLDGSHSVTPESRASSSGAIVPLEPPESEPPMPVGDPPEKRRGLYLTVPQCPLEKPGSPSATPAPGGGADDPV

This assay has as its target Voltage-dependent T-type calcium channel subunit alpha-1H (Homo sapiens) (UniProt O95180). Briefly: Cav3.2 calcium influx blockers – cell-based, Fluo-4 calcium fluorescence, FDSS, MLSMR library, primary screen (AID 449739). Conditions: Cav3.2-expressing cells, at 10 µM, stronger effect = lower value.
Regarding `O=C(COc1ccccc1)NCCc1nc2ccccc2[nH]1`, the B-score is 0.299 (inactive).
As for `COCCNC(=O)c1onc(CSc2cccc(C)c2)c1C(=O)O`, the B-score is 1.46 (inactive).
In the case of `CCN(CC)c1ccc(NC(=O)c2ccc(Cl)nc2)cc1` it was -0.986 (inactive).
In the case of `O=C(Nc1cccc2ncccc12)c1ccc(-c2ccc(Cl)cc2Cl)o1` it was -0.641 (inactive); in that of `CCCCc1nc2ccccc2c(=O)n1NC(=O)c1c(O)c2cccc3c2n(c1=O)CC3`, -7.27 (active).
As to `Cn1cc(CCC(=O)NCc2ccc3c(c2)OCO3)c2ccccc21`, the B-score is -2.19 (inactive).
The result for `CCn1c(Cc2ccccc2)nnc1SCC(=O)Nc1ccccc1` reads 0.0752 (inactive); that for `CC(C)(CCl)C(=O)Nc1ccc(Sc2ccc(F)cc2)cc1`, -7.91 (active).
On to `c1cnc(Nc2nc(-c3ccc4ccccc4c3)cs2)nc1`, for which the B-score is 0.515 (inactive).
`O=C(CN1CCN(c2ccc(F)cc2)CC1)Nc1cccc(C(F)(F)F)c1`: the B-score is -5.59 (active).
On to `O=S(=O)(O)c1nc2ccccc2n1Cc1ccc(Cl)cc1`, for which the B-score is -0.194 (inactive).
In the case of `CONC(=O)c1cc(OCC(F)(F)F)ccc1OCC(F)(F)F` it was 0.627 (inactive); in that of `CCOc1ccccc1N(CC(=O)NC1CCCCC1)C(=O)CCCC(=O)Nc1ccccn1`, -8.92 (active); in that of `COc1ccc(CNC(=O)[C@@H]2CC=C[C@@H]3CCN(C4CC4)C(=O)[C@@H]32)cc1`, 1.86 (inactive).
Regarding `Cc1cc(C)cc(NC(=O)CSCc2cnn(-c3ccccc3)c2-n2cccc2)c1`, the B-score is -2.22 (inactive).
Turning to `CCCCn1c(CN2CCN(CCO)CC2)nc2ccccc21`, the B-score is 1.86 (inactive).
The result for `NS(=O)(=O)c1cccnc1Nc1cccc(Cl)c1` reads -0.12 (inactive).
For `C(=N/N1CCN(c2ccccc2)CC1)/c1cccs1`, the B-score was 0.219 (inactive).
In the case of `C/C=C\C=C\C(=O)N1CC2(CC(c3cccc(NC(=O)/C(C)=C\C)c3)=NO2)C[C@H]1C(N)=O` (stereo not given in full), the B-score was 0.133 (inactive).
Turning to `Cc1ccc(SCCN2C(=O)NC(C)(C)C2=O)cc1`, the B-score is 0.269 (inactive).
In the case of `COc1cc(OC)c(/C=N/NC(=O)c2ccc([N+](=O)[O-])cc2)cc1Br` it was -0.234 (inactive); in that of `O=C1N=C2SCCN2/C1=C\c1c(Cl)cccc1Cl`, -7.62 (active).
In the case of `CCCCNC(=O)C(=O)c1ccccc1NC(C)=O` it was 0.725 (inactive).
In the case of `Cc1cc([N+](=O)[O-])ccc1NCc1cccc([N+](=O)[O-])c1` it was 0.0686 (inactive).
Take `O=C(CSCc1ccc([N+](=O)[O-])cc1)NCCSCc1ccccc1`: the B-score is -6.39 (active).
On to `CCO[C@@H]1OC(C(=O)NCc2nc3ccccc3[nH]2)=C[C@H](C2CCCCC2)[C@H]1CCCO`, for which the B-score is -0.192 (inactive).
As to `COc1cc(/C=C/CO)cc(OC)c1O[C@@H]1O[C@H](CO)[C@@H](O)[C@H](O)[C@H]1O`, the B-score was 0.144 (inactive).
As to `COC(=O)c1ccc(C2C(Oc3ccccc3C)C(=O)N2CCc2ccc(OC)c(OC)c2)cc1` (stereo not given), the B-score was -2.96 (inactive).
The result for `Cc1cc([N+](=O)[O-])c(NC2CCCCC2)c([N+](=O)[O-])c1` reads -0.266 (inactive).
The result for `CCN1CCN(Cc2nc3c(c(=O)n(C)c(=O)n3C)n2CC(=O)c2ccccc2)CC1` reads 0.531 (inactive); that for `Cc1cccc(N2CCN(C(=O)CN(C)S(=O)(=O)c3ccc4c(c3)CCC(=O)N4)CC2)c1C`, 1.04 (inactive); that for `Cc1ccccc1OCC(=O)NCC(=O)OCC(=O)c1ccc2ccccc2c1`, -0.0134 (inactive).
In the case of `O=C(Nc1ccc(Cl)c(Cl)c1)N1CC=C(c2ccccc2)CC1`, the B-score is -6.72 (active).
As to `CCCn1c(SCC(=O)Nc2cccc(C(=O)OCC)c2)nnc1-c1ccoc1C`, the B-score is -5.22 (active).
Regarding `COc1cccc(NC(=S)N(CCc2c(C)[nH]c3ccccc23)Cc2ccco2)c1`, the B-score was -2.67 (inactive).
The result for `Cc1nc(C)c(-c2csc(NCCc3ccccc3)n2)s1` reads -6.45 (active); that for `O=c1cc(N2CCN(Cc3ccccc3)CC2)c(-c2ccccc2)n[nH]1`, 0.119 (inactive); that for `COc1ccc(NC(=O)c2cccc(NC(=O)c3ccco3)c2)c(OC)c1`, -2.2 (inactive).
The result for `Cn1cccc1Cc1nnc(SCC(=O)NCCc2ccccc2)n1-c1ccc(F)cc1` reads -2.55 (inactive); that for `Cn1c(SCC(=O)N2CCCc3ccccc32)nc2ccccc2c1=O`, -2.58 (inactive); that for `COc1ccc(-c2cc(C(=O)n3cnc4ccccc43)c3ccccc3n2)cc1`, -0.0392 (inactive).
In the case of `COC(=O)C1=C(Nc2ccc(C)cc2)C=C(C)C(C(=O)OC)C1c1ccc(F)cc1` (stereo not given) it was -5.1 (active).
Turning to `CC(C)(C)CN1C(=O)C(=O)NC[C@H]1Cc1cccc2ccccc12`, the B-score is 0.844 (inactive).
With `COc1cc(C2OC(c3cc(OC)c(OC)c(OC)c3)C(C)C2C)cc(OC)c1OC` (stereo not given), the B-score was -2.38 (inactive).
The result for `CC(Sc1nc2ccccc2c(=O)n1Cc1ccco1)C(=O)c1ccccc1` (stereo not given) reads -4.25 (active).
Turning to `O=C(CC(Cc1ccccc1)C(=O)O)NCCc1ccc2c(c1)OCO2` (stereo not given), the B-score is -0.225 (inactive).
In the case of `CN(C(=O)CC(NC(=O)c1ccccc1)(c1ccccc1)c1ccccc1)c1ccccc1` it was -8.96 (active).
The result for `COc1ccccc1-c1n[nH]c2c1[C@H](C)CC[C@H]2C(C)C` reads -2.06 (inactive); that for `O=C(NC1(C(F)(F)F)N=C2SCCN2C1=O)c1ccco1` (stereo not given), 0.645 (inactive).
The result for `COC(=O)c1cn(CC(=O)NCc2cccs2)c2ccccc12` reads -0.599 (inactive); that for `CCCCc1nnc(NC(=O)CSc2nc(C)cc(=O)[nH]2)s1`, -0.0258 (inactive).
As to `Cc1nn(C)c(Oc2ccc(Cl)cc2)c1C=O`, the B-score was -0.0899 (inactive).
The result for `CCn1c(O)c2ccc(C(=O)N=NC(=O)c3cccnc3)cc2c1O` reads -0.0483 (inactive).
For `COc1ccccc1N(C)S(=O)(=O)c1ccc(C(=O)N2CCC(C(N)=O)CC2)cc1`, the B-score was -0.0467 (inactive).
In the case of `CCn1c(COc2ccc(OC)cc2)nnc1SCC(=O)Nc1cc(OC)ccc1OC` it was -0.694 (inactive).
In the case of `CC(C)C[C@H](CO)Nc1nc(N(C)c2cccc(Cl)c2)c2ncn(C(C)C)c2n1` it was -3.33 (active).
In the case of `CC(=O)Nc1cccc(/C(C)=N/NC(=O)c2ccccc2Cl)c1` it was 0.407 (inactive).
Consider `CCOc1ccc(NC(=O)CN2CCN(CC(=O)Nc3ccc(OC)cc3)CC2)cc1`, for which the B-score is 1.58 (inactive).
As to `CSc1cc(C)n(-c2ccccc2C)c(=S)c1C(C)=O`, the B-score was 0.0764 (inactive).
On to `CCOC(=O)c1c(NC(=O)C(C)Sc2c[nH]c3ccccc23)sc2c1CCC2` (stereo not given), for which the B-score is -0.96 (inactive).
For the compound `CCOC(=O)C1C(=O)NCC1c1ccccc1` (stereo not given), the B-score was 0.378 (inactive).
Take `CC(C)C(=O)N1CCC2(CC1)Oc1ccc(F)cc1C(=O)C21CC(c2ccccc2)=NO1` (stereo not given): the B-score was -0.517 (inactive).
In the case of `Cc1ccc(CNC(=O)c2ccccc2CCc2ccccc2)cc1` it was 0.145 (inactive); in that of `COc1ccc(CCNC(=O)C2CC3Cn4c(nc5cc(C)c(C)cc54)C3N2C)cc1` (stereo not given), 0.841 (inactive).
The result for `COc1ccc(CC(=O)Nc2sc(Cc3ccccc3)c(C)c2C(N)=O)cc1` reads -0.493 (inactive); that for `COc1ccc(NS(=O)(=O)c2ccc(NC(=S)NC(=O)CC(C)C)cc2)cc1`, -2.74 (inactive).
The result for `Cc1ccc(/C=N/NC(=O)C(NC(=O)c2ccccc2)c2n[nH]c(=O)c3ccccc23)cc1` (stereo not given) reads -4.96 (active).
`CSc1ccc(S(=O)(=O)NC2CCCCC2)cc1`: the B-score was -0.215 (inactive).
In the case of `COC(=O)CCCC1=CC2=CC(=O)C(C)(OC(=O)c3cccs3)C(=O)C2=CN1CC1CC1` (stereo not given) it was 1.17 (inactive).
In the case of `O=c1[nH]n(-c2cccc(Cl)c2)c2ncccc12` it was 0.173 (inactive); in that of `O=c1c2ccccc2c(-c2ccc(Br)cc2)nn1Cc1ccccc1`, 0.372 (inactive).
In the case of `COc1ccc(CCNC(=O)c2ccco2)cc1` it was 0.807 (inactive).
In the case of `CCn1c(SCC(=O)Nc2nc3ccc(OC)cc3s2)nnc1-c1ccoc1C`, the B-score is -3.69 (inactive).
The result for `O=C(ON=C1CCN(S(=O)(=O)c2ccccc2)CC1)c1ccc(Cl)cc1` reads 0.782 (inactive).
As to `CC(=O)n1cc([C@@H]2C=C(C(=O)N3CCN(Cc4ccc5c(c4)OCO5)CC3)O[C@H](OCc3ccc(CO)cc3)C2)c2ccccc21`, the B-score is -1.49 (inactive).
Regarding `N#Cc1ccc(-c2ccc(Cl)cc2)nc1Oc1ccc(F)cc1`, the B-score is -0.421 (inactive).
For `COc1ccccc1N(C(=O)Cn1nnc2ccccc21)C(C(=O)NCc1ccco1)c1ccc(C)o1` (stereo not given), the B-score was -6.1 (active).
The result for `CCC(C)NC(=O)c1c(N)n(/N=C/c2cccs2)c2nc3ccccc3nc12` (stereo not given) reads -0.663 (inactive); that for `CCNC(=O)c1c(O)c2cccc3c2n(c1=O)CC3`, -0.155 (inactive); that for `Cc1cc(C)cc(OCC(=O)NNC(=O)c2cc3ccccc3oc2=O)c1`, 0.0296 (inactive).
In the case of `CN(C)CCNC(=O)Nc1cccc(Cl)c1Cl` it was 0.258 (inactive); in that of `Oc1c(Cl)cc(Cl)c(Cl)c1Cc1c(O)c(Cl)cc(Cl)c1Cl`, -5.05 (active); in that of `COc1ccccc1NC(=O)CSc1nnc(-c2ccoc2C)n1CCc1ccccc1`, -2.79 (inactive).
The result for `O=C(COC(=O)c1ccc2c(c1)OCCO2)NCc1ccccc1` reads -0.412 (inactive); that for `Cc1[nH]n(-c2ccc(Cl)cc2)c(=O)c1/C=N/n1c(C)nc2ccccc2c1=O`, -2.58 (inactive); that for `Cc1cc(C(=O)NCCCc2ccccc2)no1`, 0.538 (inactive).
As for `CC(C)c1ccc(C(=O)NCCCc2ccccc2)cc1`, the B-score is -4.2 (active).
Regarding `CCOc1ccc(Nc2nc(Cc3nnc(SCC(=O)NC4CCCC4)n3C)cs2)cc1`, the B-score is -0.148 (inactive).
In the case of `CCCCCCn1c(CN2CCCC(C)C2)nc2c1c(=O)n(C)c(=O)n2C` (stereo not given) it was -3.75 (active).
The result for `COC(=O)c1c(-c2cccs2)csc1NC(=O)CSc1ncnc2sc(C)c(C)c12` reads -0.978 (inactive).

For the origin of these results see PubChem BioAssay AID449739 (Vanderbilt High Throughput Screening Facility, 2010).
